According to PubChem BioAssay (EPA / NIEHS):
Results filed as inconclusive are left out. Activity calls are given as the source filed them. The calls were made as follows: active = hit-call score of the fitted dose curve at least 0.9, where 1 is the maximum; inconclusive = response in the unintended direction; inactive = score below 0.9.

Assay: ACEA_AR_agonist_AUC_viability: ACEA Biosciences xCELLigence Real-Time Cell Analysis on Androgen Receptor Agonism for Viability (AID 2283775);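 as to AC50: viability read 80 hours after compound addition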
Method: ACEA_AR_agonist is a cell-based, single-readout assay that uses 22Rv1, a human prostate cancer cell line, with measurements taken at 80 hours after chemical dosing in a 384-well plate, although TO5 and TO6 (mc0.srcf) used a 96-well plate. Differences in plate size can be ignored given data normalization.ACEA_AR_80hr is one of two assay component(s) measured or calculated from the ACEA_AR assay. It is designed to make measurements of real-time cell-growth kinetics, a form of growth reporter, as detected with electrical impedance signals by Real-Time Cell Electrode Sensor (RT-CES) technology.Data from the assay component ACEA_AR_AUC_viability was analyzed in the positive analysis fitting direction relative to DMSO as the negative control and baseline of activity. Using a type of growth reporter, loss-of-signal activity can be used to understand changes in the viability. Furthermore, this assay endpoint can be referred to as a secondary readout, because this assay has produced multiple assay endpoints where this one serves a viability function. To generalize the intended target to other relatable targets, this assay endpoint is annotated to the cell cycle intended target family, where the subfamily is cytotoxicity.
The xCELLigence system Multi-E-Plate stations were used to measure the time-dependent response to chemicals. Each compound was tested in an eight-point, 1:4 serial dilution series starting at a maximum final concentration of 100 uM. A maximum starting concentration of 0.5% DMSO was present in the 100 uM chemical samples and was diluted along with the test article dilution series. The screen was performed in biological duplicate using two separate, 96-well, E-Plates 96 for each dilution series (n = 2). Positive controls (MG132 and testosterone) and a negative control (assay media) were tested in quadruplicate on each testing plate. Then, 0.5% and 0.125% DMSO were tested in duplicates in each plate to serve as solvent controls for the 2 highest concentrations of testing compounds: 100 uM and 25 uM. Reference compounds were tested with 8 concentrations with 1:5 serial dilutions. All screening was carried out by ACEA Biosciences, Inc. (San Diego, CA). 22Rv1 cells purchased from ATCC were maintained in media supplemented with 10% fetal bovine serum (FBS). Before screening, 22Rv1 cells were preconditioned in assay medium. Cells were then detached and seeded in E-Plates 96 in assay medium. After overnight monitoring of growth once every hour, compounds were added to […] cells and remained in the medium until the end of the experiment. Cellular responses were then recorded once every 5 min for the first 5 h, and once every hour for an additional 100 h.

SMILES	AC50	outcome
CCCCC(CC)COP(=O)(OCC(CC)CCCC)OCC(CC)CCCC (stereo not given)	17.6 µM (active)	–
CCCCC(CC)COC(=O)CCCCCCCC(=O)OCC(CC)CCCC (stereo not given)	–	inactive
CN(C)C(=O)NC1(c2ccccc2)CCN(CC[C@@]2(c3ccc(F)c(F)c3)CN(C(=O)c3ccccc3)CCO2)CC1	47 µM (active)	–
NC1CCCCC1	–	inactive
CC(=O)O	–	inactive
C#CC(O)C(CC)CCCC (stereo not given)	–	inactive
c1ccc2occc2c1	–	inactive
Cn1cnc2c1c(=O)[nH]c(=O)n2C	–	inactive
CC(C)OC(=O)C(C)(C)Oc1ccc(C(=O)c2ccc(Cl)cc2)cc1	35.4 µM (active)	–
CC(=O)CC(c1ccccc1)c1c(O)c2ccccc2oc1=O (stereo not given)	–	inactive
CSc1ccc(Oc2ccc(S(N)(=O)=O)cc2CN(C)C)cc1C	65.2 µM (active)	–
Nc1nc(=S)c2[nH]cnc2[nH]1	0.655 µM (active)	–
OCC(CO)n1cnc(-c2ccc(F)cc2)c1-c1ccnc(Oc2ccccc2)n1	–	inactive
CCCCCCCCCCCCCCOS(=O)(=O)O	68 µM (active)	–
O=C1NC(=O)C(c2ccccc2)(c2ccccc2)N1	33.6 µM (active)	–
CCOCCOCCO	–	inactive
O=C(O)c1cccnc1	–	inactive
CCCC[C@H]1CN(CC2CCOCC2)C(=O)OC12CCN(C1(C)CCN(C(=O)c3c(C)ncnc3C)CC1)CC2	–	inactive
C=CCCCCCCCCCCCC	–	inactive
CCCCCCCC(=O)OC	13.9 µM (active)	–

SMILES	AC50	outcome
CC(C)COC(=O)CCCCC(=O)OCC(C)C	–	inactive
O=C(NS(=O)(=O)/C=C/c1cccs1)c1ccc(F)cc1Br	3.38 µM (active)	–
Cc1cc(Cc2ccc(N)c(C)c2)ccc1N	–	inactive
NC(=Nc1ccccc1)Nc1ccccc1	–	inactive
CCc1cc(C2=C(C(=O)O)N(c3ccccc3C(F)(F)F)S(=O)(=O)c3ccccc32)cc2c1OCO2	–	inactive
CCCCc1nc2cccnc2n1Cc1ccc(-c2ccccc2-c2nnn[nH]2)cc1	50 µM (active)	–
CC1=C(C)S(=O)(=O)CCS1(=O)=O	82.6 µM (active)	–
O=C1O[C@H]([C@H](O)CO)C(O)=C1O	–	inactive
CCc1nc(N)nc(N)c1-c1ccc(Cl)cc1	50 µM (active)	–
C/C=C/c1ccc(OC)cc1	–	inactive
O=C(O)CN(CC(=O)O)CC(=O)O	–	inactive
Cc1c(C)c2c(c(C)c1O)CCC(C)(COc1ccc(CC3SC(=O)NC3=O)cc1)O2 (stereo not given)	50 µM (active)	–
O=C(O)c1[nH]n(-c2ccc(S(=O)(=O)O)cc2)c(=O)c1N=Nc1ccc(S(=O)(=O)O)cc1	–	inactive
Nc1nc(Cl)nc2c1ncn2[C@H]1C[C@H](O)[C@@H](CO)O1	1.98 µM (active)	–
CN(C)C(=O)NC1(c2ccccc2)CCN(CCC[C@]2(c3ccc(Cl)c(Cl)c3)CCCN(C(=O)c3ccccc3)C2)CC1	16.2 µM (active)	–
CC(N)=O	–	inactive
CO[C@@H]1COCC[C@@H]1N[C@@H]1CC[C@@](C(=O)N2CCc3ncc(C(F)(F)F)cc3C2)(C(C)C)C1	–	inactive
CCCCCCC(CCCCCCCCCCC(=O)OCC(COC(C)=O)OC(C)=O)OC(C)=O (stereo not given)	–	inactive
CN(C)CCCN(C)CCCN(C)C	–	inactive
COC(=O)CCC(=O)OC	–	inactive
